Only some compounds are listed: those with a hit (about 2.2% of all), similar ones and a draw of the others.
LMP1 NFkB inh – inhibitors of Epstein-Barr LMP1-induced NF-kappaB reporter | 0.69% of 350,000 active | LMP1-induced NF-kappaB luciferase reporter cells, luminescence | inhibition, % at 12.5 µM; in the data active = inhibition above about 41%;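 also: 0% = neutral control wells and 100% = reference inhibitor control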
LGR2 inh – blocks bursicon-induced cAMP signaling via Drosophila LGR2; HEK293 LGR2, CRE-luciferase, bursicon-stimulated, 4 h; inhibition, % at 9.99 µM; 0.35% of 380,000 active;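 active = drop in luminescence signal, shown as inhibition above about 50% in the replicate tests, limit read from the data, passing the limit was not always enough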;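 also: agonist challenge used bursicon conditioned medium at about half maximal strength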
TRPM1 prom inh – inhibitors of MITF-driven TRPM1 promoter in melanoma cells | SK-MEL-5 TRPM1 promoter luciferase, 24 h | inhibition, % at 12.5 µM | 0.83% of 330,000 active;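 active = mean inhibition across replicates of 60% or more, whatever share of single replicates reaches that level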
EWS-Fli inh – blocks EWS/Fli oncoprotein-driven transcription; A673 NR0B1-luciferase reporter, viability-normalised; inhibition, % at 12.6 µM; 0.67% of 350,000 active; AID 651661;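 active = mean inhibition of at least 50% after viability correction, with every replicate also passing that limit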;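 also: firefly luciferase signal divided by Alamar Blue viability fluorescence both relative to DMSO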
PGC1a acetyl inh – modulators of PGC1a acetylation. U2OS PGC1a acetylation, AlphaScreen anti-acetyl-lysine; with virally co-expressed GCN5 acetyltransferase. inhibition, % at 15.6 µM. 0.17% of 350,000 active;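 active = every replicate shows inhibition of at least 40%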;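 also: 0% = neutral control wells and 100% = positive control wells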
PAX8 inh HTS – lowers PAX8-driven luciferase in RMG-I cells; RMG-I TPO-luciferase reporter, SteadyGlo, 24 h; inhibition, % at 12.6 µM; 1.2% of 360,000 active; AID 652154;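 active = mean replicate inhibition at least 60% with every replicate also reaching 60%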;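 also: luciferase light reporting Pax8 driven TPO promoter activity; plate controls were median of neutral control wells for no effect and mitoxantrone controls for full effect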
Numbers without * were called inactive; / = no result shown.

SMILES | LMP1 NFkB inh | LGR2 inh | TRPM1 prom inh | EWS-Fli inh | PGC1a acetyl inh | PAX8 inh HTS
C[C@@H]1CN([C@H](C)CO)C(=O)c2cc(NC(=O)Nc3ccc(C(F)(F)F)cc3)ccc2O[C@@H](C)CCCCO[C@H]1CN(C)S(C)(=O)=O | / | -8 | / | 2 | 7 | 73*
Oc1ccccc1C=NN=Cc1c(O)ccc2ccccc12 | 93* | / | -29 | -12 | / | -16
O=C(Nc1ccc(N2CCN(C(=O)c3ccccc3)CC2)cc1)c1cc2ccccc2o1 | 15 | 82* | 69* | / | -1 | /
O=C(NC1CCCCC1)C(c1cccnc1)N(C(=O)CCl)c1ccccc1Cl (centres undefined) | 63* | 13 | 20 | 48 | / | 101*
C[C@@H]1CN([C@@H](C)CO)C(=O)Cc2cc(NC(=O)C3CCCCC3)ccc2O[C@@H]1CN(C)S(=O)(=O)c1cn(C)cn1 | / | 30 | / | 3 | -7 | -10
CCOC(=O)c1cnn(-c2ccccc2)c1NC(=O)CN1CCOCC1 | 63* | 3 | 7 | 2 | 2 | 9
c1ccc(C[n+]2cccc3c4ccccc4ccc32)cc1 | 38 | / | 62* | / | / | /
C[C@@H]1CCCCO[C@H](CN(C)Cc2ccc(Cl)c(Cl)c2)[C@H](C)CN([C@@H](C)CO)C(=O)c2cc(NC(=O)c3ccccc3)ccc2O1 | / | 2 | / | -5 | -16 | 22
Cn1c(=O)c(=O)n(C)c2cc([N+](=O)[O-])c([N+](=O)[O-])cc21 | -2 | -12 | -1 | 41 | 8 | 0
O=[N+]([O-])c1ccc(N=Cc2ccc(Br)c([N+](=O)[O-])c2)cc1 | -14 | -9 | 3 | 19 | / | -4
CCCCn1c(N)c(N(CCC(C)C)C(=O)COC(=O)c2ccc([N+](=O)[O-])s2)c(=O)[nH]c1=O | -22 | 5 | 80* | 6 | 11 | 91*
O=C(/C=C/c1cccc(F)c1)N1CCc2ccccc21 | -6 | 54* | -53 | / | / | -138
C[C@H]1CN([C@@H](C)CO)C(=O)c2cccc(NC(=O)NC3CCCCC3)c2O[C@@H]1CN(C)S(C)(=O)=O | / | 2 | / | 0 | -1 | 6
C[C@@H]1CN([C@H](C)CO)C(=O)Cc2cc(NC(=O)Nc3ccc(C(F)(F)F)cc3)ccc2O[C@@H]1CN(C)S(=O)(=O)c1ccc(F)cc1 | / | 18 | / | 1 | 3 | 7
Cc1[nH]c2ccccc2c1C(=O)C(C)OC(=O)c1ccc([N+](=O)[O-])o1 (centres undefined) | -3 | 13 | 46 | 9 | -6 | 62*
Cc1ccc(-c2nc(NCCCO)c3ccccc3n2)cc1 | -3 | -18 | -3 | -1 | -4 | -8
C[C@@H]1CN([C@@H](C)CO)C(=O)Cc2cc(NC(=O)Nc3ccccc3)ccc2O[C@H]1CN(C)Cc1ccc(-c2ccccc2)cc1 | / | 18 | / | 10 | -42 | 68*
Cc1ccccc1Nc1nc(N)nc(CCl)n1 | 1 | / | -6 | 61* | 12 | 102*
CN(C)CCCNC(=O)C[C@@H]1CC[C@H]2[C@@H](COc3ccc(NS(C)(=O)=O)cc3C(=O)N2C)O1 | / | -9 | / | -17 | 1 | -43
COc1cccc(/C=C2/SC(=S)N(CCCC(=O)Nc3ccc(O)cc3)C2=O)c1 | 31 | 5 | -9 | 5 | 5 | /
COc1ccc2c3c([nH]c2c1)[C@H](CO)N(C(=O)C1CCCC1)CC31CCN(C)CC1 | / | -12 | / | 5 | / | 1
C[C@@H]1CN([C@@H](C)CO)C(=O)Cc2cc(N(C)C)ccc2O[C@H]1CN(C)S(C)(=O)=O | / | -10 | / | -3 | -3 | -5
CC(=O)Nc1cccc(-c2cc(NC(C)=O)c3ncc(-c4cccc(C(C)=O)c4)n3c2)c1 | / | / | / | -2 | -2 | 11
COc1ccc(-n2nnnc2S(=O)(=O)Cc2ccc(C(=O)O)cc2)cc1 | 27 | / | 9 | / | -29 | /
CC(C)NC(=O)Nc1ccc2c(c1)C(=O)N([C@H](C)CO)C[C@H](C)[C@@H](CN(C)Cc1ccc(Cl)c(Cl)c1)OCCCC[C@@H](C)O2 | / | 6 | / | -4 | 2 | -14
CC(=O)N1CC(=O)N2[C@H](CO)[C@H](c3ccc(-c4ccc(C(=O)N(C)C)cc4)cc3)[C@@H]2C1 | / | 2 | / | -8 | -6 | -16
Cc1cc(C)c2c(=O)[nH]n(C3CCCCCC3)c2n1 | -2 | 4 | -3 | -1 | 88* | 16
COc1ccc(CN2[C@@H]3CN(C(=O)CC(F)(F)F)c4ccccc4[C@@H]3[C@@H]2CO)cc1 | / | 11 | / | -1 | 2 | -6
